Inconclusive results are not listed. The list shows a part of the results. The source made the active and inactive calls.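 Rule for the calls, unless noted: active = GFP response above 150% of the DMSO level; inconclusive = fewer than 70 events counted for a yeast strain; inactive = the rest.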
Key:
[1] = biological target: Regulator of G-protein signaling 16 (Homo sapiens) (UniProt O15492); assay: modulators of RGS–Galpha-o binding, primary screen, biochemical, multiplexed beads, flow cytometry, RGS4/7/8/16/19 (AID 1504); details: multiplexed bead flow cytometry, measured here: RGS16 interaction, at 10 µM;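 note: fluorescently labeled Galpha-o bound to GDP with aluminium fluoride binding biotinylated RGS beads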
[2] = biological target: Regulator of G-protein signaling 19 (Homo sapiens) (UniProt P49795); assay: as above; details: multiplexed bead flow cytometry, measured here: RGS19 interaction, at 10 µM
[3] = biological target: Regulator of G-protein signaling 7 (Homo sapiens) (UniProt P49802); assay: as above; details: multiplexed bead flow cytometry, measured here: RGS7 interaction, at 10 µM
[4] = biological target: Regulator of G-protein signaling 8 (Homo sapiens) (UniProt P57771); assay: as above; details: multiplexed bead flow cytometry, measured here: RGS8 interaction, at 10 µM
[5] = disruption of biotin probe capture by avidin, counter-screen for RGS protein interaction modulators, biochemical, flow cytometry, bead-based (AID 1783;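 active = inhibition above 50%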;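 note: median green fluorescence of gated singlet beads compared with DMSO control wells; 0% = DMSO wells and 100% = complete loss of bead fluorescence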); details: streptavidin beads, fluorescein-biotin binding; at 10 µM, stronger effect = higher value
[6] = biological target: Guanine nucleotide-binding protein G(o) subunit alpha (Homo sapiens) (UniProt P09471); assay: RGS8-Galphao binding modulators, confirmation, biochemical, multiplexed bead flow cytometry, single concentration (AID 1836; in the data active = binding response below about 72% or above about 130%; inactive = in between;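 note: Galphao activated as GDP AlF4 complex before binding bead RGS8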); details: bead-based flow cytometry RGS8-Galphao binding, fluorescence; at 10 µM; actives lie on both sides
Sequence of Guanine nucleotide-binding protein G(o) subunit alpha (Homo sapiens) (P09471 whole entry, looked up): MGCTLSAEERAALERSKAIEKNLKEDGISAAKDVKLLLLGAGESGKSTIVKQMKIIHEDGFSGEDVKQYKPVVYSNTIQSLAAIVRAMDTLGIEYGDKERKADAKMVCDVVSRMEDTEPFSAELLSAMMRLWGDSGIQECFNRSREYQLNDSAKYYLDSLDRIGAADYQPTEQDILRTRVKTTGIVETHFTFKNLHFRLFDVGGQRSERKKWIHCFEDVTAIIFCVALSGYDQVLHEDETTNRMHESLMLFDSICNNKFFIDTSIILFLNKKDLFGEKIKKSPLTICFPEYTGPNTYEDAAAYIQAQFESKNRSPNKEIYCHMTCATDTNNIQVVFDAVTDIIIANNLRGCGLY

[7] = biological target: Guanine nucleotide-binding protein G(o) subunit alpha (Homo sapiens) (UniProt P09471); assay: RGS7-Galphao binding modulators, confirmation, biochemical, multiplexed bead flow cytometry, single concentration (AID 1837; in the data active = response below about 75% or above about 130%; inactive = in between;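 note: fluorescent Galphao activated with GDP and aluminum fluoride binding bead-coupled RGS7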); details: bead-based flow cytometry RGS7-Galphao binding; at 10 µM; actives lie on both sides
[8] = biological target: Regulator of G-protein signaling 16 (Homo sapiens) + Guanine nucleotide-binding protein G(o) subunit alpha (Homo sapiens) (UniProt O15492+P09471); assay: modulators of RGS16-Galphao protein binding, confirmation, biochemical, single concentration, multiplexed bead flow cytometry (AID 1838; in the data active = response below about 74% or above about 130%; inactive = in between;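 note: Galphao activated as the GDP aluminium fluoride complex binding bead-coupled RGS16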); details: bead-based flow cytometry, at 10 µM, actives lie on both sides
[9] = biological target: Guanine nucleotide-binding protein G(o) subunit alpha (Homo sapiens) (UniProt P09471); assay: modulators of RGS4-Galphao protein binding, confirmation, biochemical, single concentration, multiplexed bead flow cytometry (AID 1840; in the data active = binding response below about 74% or above about 130%; inactive = in between); details: at 10 µM, actives lie on both sides
[10] = biological target: Guanine nucleotide-binding protein G(o) subunit alpha (Homo sapiens) + Regulator of G-protein signaling 19 (Homo sapiens) (UniProt P09471+P49795); assay: regulators of RGS19-Galphao binding, confirmation, biochemical, single point, multiplexed bead flow cytometry (AID 1841; in the data active = response below about 50% or above about 160%; inactive = in between;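 note: 100% = no compound control and 0% = blank background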); details: bead-based flow cytometry RGS19-Galphao binding; at 10 µM; actives lie on both sides
[11] = yeast TOR pathway RPL19A-GFP modulators, primary screen, cell-based, S. cerevisiae, multiplex flow cytometry (AID 1862; in the data active = percent of DMSO control GFP below about 86%;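 note: lower values mimic rapamycin by blocking the RPL19A rise seen in DMSO cells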); details: S. cerevisiae RPL19A-GFP strain, flow cytometry fluorescence, 3 h; at 10 µM; stronger effect = lower value
[12] = modulators of MEP2-GFP levels in yeast, primary screen, S. cerevisiae, multiplex flow cytometry (AID 1867;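 active = GFP response, as percent of the DMSO control, above the screen-wide mean plus 3 SD, about 139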;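 note: median GFP channel fluorescence of barcode-gated MEP2-GFP cells measured by flow cytometry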); details: S. cerevisiae MEP2-GFP strain, 3 h, at 10 µM, stronger effect = higher value, 100% means same as DMSO wells
[13] = modulators of CIT2-GFP expression in yeast, primary screen, S. cerevisiae, GFP fusion, multiplex flow cytometry (AID 1870;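 active = percent response above a set limit, the screen-wide mean plus 3 SD, cut at about 130% in these data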;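 note: barcoded CIT2-GFP strain pooled with four other GFP strains with rapamycin as positive control; median GFP fluorescence per well over plate mean of DMSO wells so 100% = DMSO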); details: 3 h, at 10 µM, stronger effect = higher value
[14] = modulators of LAP4-GFP expression in yeast, primary screen, S. cerevisiae, multiplex flow cytometry (AID 1873;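 active = GFP signal, as percent of the solvent control, above the screen mean plus 3 SD, about 149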); details: 3 h, at 10 µM, stronger effect = higher value
[15] = modulators of AGP1-GFP expression in yeast TOR pathway, primary screen, cell-based, multiplex flow cytometry, S. cerevisiae (AID 1887;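 active = GFP signal above the screen-wide mean plus 3 SD, that is over about 124.5% of the solvent control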;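 note: AGP1-GFP fusion strain of S. cerevisiae within a five-strain barcoded multiplex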); details: 3 h, at 10 µM, stronger effect = higher value
[16] = RPL19A-GFP modulators, yeast TOR pathway, confirmation, cell-based, S. cerevisiae, flow cytometry, cherry picks, mother/daughter gates (AID 2270;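 active = GFP response below 50% of the DMSO control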); details: S. cerevisiae RPL19A-GFP strain, 3 h, at 10 µM, stronger effect = lower value, 100 = same GFP as DMSO wells
[17] = LAP4-GFP expression modulators in yeast, confirmation, cell-based, cherry picks, flow cytometry, mother/daughter gates (AID 2271;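 active = GFP response above 150% of the DMSO control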;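 note: ratio of sample to DMSO plate mean so 100% equals DMSO level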); details: S. cerevisiae LAP4-GFP strain, 3 h, at 10 µM, stronger effect = higher value, 100 means same as DMSO control
[18] = modulators of MEP2-GFP levels in yeast, confirmation, S. cerevisiae, flow cytometry GFP, cherry picks (AID 2272;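 active = GFP response above 150% of the DMSO control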;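 note: ratio of well signal to plate DMSO mean so 100% equals DMSO level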); details: S. cerevisiae MEP2-GFP strain, 3 h, at 10 µM, stronger effect = higher value
[19] = AGP1-GFP expression modulators, hit retest, confirmation, cell-based, flow cytometry, S. cerevisiae, cherry picks (AID 2273);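 note: median GFP channel fluorescence over the whole cell population gate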; details: S. cerevisiae AGP1-GFP strain, 3 h, at 10 µM
[20] = modulators of CIT2-GFP expression in yeast, confirmation, S. cerevisiae, GFP fusion, cherry picks, mother/daughter gates (AID 2274); details: S. cerevisiae CIT2-GFP strain, flow cytometry, 3 h, at 10 µM, stronger effect = higher value
[21] = inhibitors of CD8+ T cell-vesicle binding, pilot screen, LFA-1/ICAM-1 modulator project, MLPCN validation set, flow cytometry (AID 2523;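 active = response below a set limit, under 55% cells CD8-positive and vesicle-bound, and CD8 cells' 90th-percentile brightness under 279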;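 for vesicle binding response: mean PE anti-B7-1 fluorescence of CD8+ cells relative to row control; 100% = QL9-loaded vesicles with DMSO vehicle in the same plate row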); details: 2C mouse CD8+ T cells, at 7 µM, stronger effect = lower value; double positive events: measured here: CD8+/vesicle+ event percentage
[22] = biological target: Integrin beta-1 (Homo sapiens) + Integrin alpha-4 (Homo sapiens) (UniProt P13612+P05556); assay: inhibition of HUTS-21 binding to VLA-4, pilot screen, VLA-4 allosteric modulator project, U937 cells, HUTS-21 mAb, flow cytometry, validation set (AID 2674;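 active = inhibition above 50%, about 3 SD of the validation set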;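 note: antibody binding induced by the VLA-4 ligand LDV present at three times its Kd; 0% = LDV ligand with antibody and no compound and 100% = antibody without LDV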); details: HUTS-21 LIBS mAb binding, at 6.7 µM, stronger effect = higher value, binding induced by LDV ligand
Sequence of Integrin beta-1 (Homo sapiens) + Integrin alpha-4 (Homo sapiens) (P05556 whole entry, looked up): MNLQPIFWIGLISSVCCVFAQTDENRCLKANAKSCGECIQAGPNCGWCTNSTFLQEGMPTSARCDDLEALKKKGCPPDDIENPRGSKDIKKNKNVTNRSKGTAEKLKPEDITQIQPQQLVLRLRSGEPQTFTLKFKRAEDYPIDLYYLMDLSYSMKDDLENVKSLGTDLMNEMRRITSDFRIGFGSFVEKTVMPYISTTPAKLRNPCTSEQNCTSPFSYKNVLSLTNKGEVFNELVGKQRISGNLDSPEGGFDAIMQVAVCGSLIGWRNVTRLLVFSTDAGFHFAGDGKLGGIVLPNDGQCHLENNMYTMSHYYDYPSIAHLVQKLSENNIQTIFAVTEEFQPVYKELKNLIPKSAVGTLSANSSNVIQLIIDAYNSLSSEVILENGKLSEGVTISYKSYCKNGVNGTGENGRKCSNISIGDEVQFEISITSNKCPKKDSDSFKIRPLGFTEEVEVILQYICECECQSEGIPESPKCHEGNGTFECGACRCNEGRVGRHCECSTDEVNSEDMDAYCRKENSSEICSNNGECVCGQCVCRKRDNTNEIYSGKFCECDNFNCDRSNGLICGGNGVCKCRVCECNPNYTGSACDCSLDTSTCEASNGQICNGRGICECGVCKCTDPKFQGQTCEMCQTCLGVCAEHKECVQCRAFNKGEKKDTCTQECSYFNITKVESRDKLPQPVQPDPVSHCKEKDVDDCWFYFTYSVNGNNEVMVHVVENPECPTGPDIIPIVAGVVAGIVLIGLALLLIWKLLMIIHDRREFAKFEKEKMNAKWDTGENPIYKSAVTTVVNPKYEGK
Sequence of Integrin beta-1 (Homo sapiens) + Integrin alpha-4 (Homo sapiens) (P13612 whole entry, looked up): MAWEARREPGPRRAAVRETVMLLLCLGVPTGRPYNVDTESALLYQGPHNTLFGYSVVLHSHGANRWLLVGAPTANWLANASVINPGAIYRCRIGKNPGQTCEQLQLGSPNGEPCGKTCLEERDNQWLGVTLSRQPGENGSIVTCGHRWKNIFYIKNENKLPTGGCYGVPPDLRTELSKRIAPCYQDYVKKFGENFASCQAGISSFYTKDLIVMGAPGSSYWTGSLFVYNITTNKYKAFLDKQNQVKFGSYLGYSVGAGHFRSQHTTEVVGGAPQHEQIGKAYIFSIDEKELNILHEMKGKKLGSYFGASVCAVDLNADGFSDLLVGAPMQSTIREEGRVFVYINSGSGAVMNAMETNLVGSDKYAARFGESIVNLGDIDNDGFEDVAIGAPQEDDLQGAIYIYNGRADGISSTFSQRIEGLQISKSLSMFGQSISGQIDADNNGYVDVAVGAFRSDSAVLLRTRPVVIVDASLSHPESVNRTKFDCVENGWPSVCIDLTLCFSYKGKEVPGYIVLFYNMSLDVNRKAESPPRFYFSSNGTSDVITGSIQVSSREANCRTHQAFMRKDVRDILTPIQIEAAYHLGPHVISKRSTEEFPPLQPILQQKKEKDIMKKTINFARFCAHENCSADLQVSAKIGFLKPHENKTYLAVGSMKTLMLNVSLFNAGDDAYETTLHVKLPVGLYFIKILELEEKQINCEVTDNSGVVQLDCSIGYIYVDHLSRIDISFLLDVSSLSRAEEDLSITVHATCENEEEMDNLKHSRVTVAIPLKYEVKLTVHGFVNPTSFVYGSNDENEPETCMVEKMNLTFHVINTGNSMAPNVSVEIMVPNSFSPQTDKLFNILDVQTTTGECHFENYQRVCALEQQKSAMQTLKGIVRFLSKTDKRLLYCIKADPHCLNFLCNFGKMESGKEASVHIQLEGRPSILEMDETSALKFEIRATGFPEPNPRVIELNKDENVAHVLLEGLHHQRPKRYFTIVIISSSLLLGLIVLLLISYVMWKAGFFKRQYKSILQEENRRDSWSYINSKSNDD

[23] = superoxide lowering in aged yeast cells, pilot screen, validation compound set (AID 2706;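 active = superoxide response below 65% of plate, a cut near 3 SD across the whole screen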;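 note: yeast exposed to compound for one week at 30 degrees C before staining; 100% = mean of all compound wells on the same plate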); details: S. cerevisiae aging, superoxide DHE fluorescence; at 10 µM; stronger effect = lower value
[24] = biological target: Beta-adrenergic receptor kinase 1 (Homo sapiens) (UniProt P25098); assay: GRK2 binders displacing RNA aptamer, biochemical, validation, human GRK2, bead flow cytometry (AID 488806;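 active = aptamer binding inhibition above 30%, about 3 SD of noise from non-fluorescent compounds; inactive = inhibition at or below 30%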); details: bead-bound GRK2, FAM-aptamer displacement, at 10 µM, stronger effect = higher value
Sequence of Beta-adrenergic receptor kinase 1 (Homo sapiens) (P25098 whole entry, looked up): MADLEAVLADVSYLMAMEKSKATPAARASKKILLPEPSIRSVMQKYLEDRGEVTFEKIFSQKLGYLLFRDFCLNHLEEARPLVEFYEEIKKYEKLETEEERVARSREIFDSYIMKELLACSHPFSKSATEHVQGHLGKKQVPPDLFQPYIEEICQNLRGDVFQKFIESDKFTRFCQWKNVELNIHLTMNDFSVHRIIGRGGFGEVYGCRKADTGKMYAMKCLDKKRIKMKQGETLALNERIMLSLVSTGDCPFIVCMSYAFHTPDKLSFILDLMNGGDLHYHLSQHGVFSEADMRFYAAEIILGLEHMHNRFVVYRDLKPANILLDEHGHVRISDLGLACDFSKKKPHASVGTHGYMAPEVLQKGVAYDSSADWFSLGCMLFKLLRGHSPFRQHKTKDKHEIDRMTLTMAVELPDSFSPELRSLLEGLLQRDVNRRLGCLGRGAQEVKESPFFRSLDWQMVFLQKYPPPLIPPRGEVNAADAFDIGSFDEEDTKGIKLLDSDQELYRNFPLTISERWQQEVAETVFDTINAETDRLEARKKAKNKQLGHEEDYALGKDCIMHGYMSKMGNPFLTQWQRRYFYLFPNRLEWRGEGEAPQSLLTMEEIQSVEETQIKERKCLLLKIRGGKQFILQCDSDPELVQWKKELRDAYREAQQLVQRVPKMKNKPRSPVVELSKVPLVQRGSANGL

[25] = biological target: Beta-2 adrenergic receptor (Homo sapiens) (UniProt P07550); assay: beta2AR agonists driving receptor internalization, pilot screen, cell-based, FAP fluorogen, flow cytometry, validation set (AID 504459;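 active = percent response above 42, roughly 3 SD of non-fluorescent test compounds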;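 note: agonist-driven loss of surface beta2AR via internalization measured by FAP dye flow cytometry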); details: Am2.2-beta2AR cells, FAP surface receptor flow cytometry; at 10 µM; stronger effect = higher value
Sequence of Beta-2 adrenergic receptor (Homo sapiens) (P07550 whole entry, looked up): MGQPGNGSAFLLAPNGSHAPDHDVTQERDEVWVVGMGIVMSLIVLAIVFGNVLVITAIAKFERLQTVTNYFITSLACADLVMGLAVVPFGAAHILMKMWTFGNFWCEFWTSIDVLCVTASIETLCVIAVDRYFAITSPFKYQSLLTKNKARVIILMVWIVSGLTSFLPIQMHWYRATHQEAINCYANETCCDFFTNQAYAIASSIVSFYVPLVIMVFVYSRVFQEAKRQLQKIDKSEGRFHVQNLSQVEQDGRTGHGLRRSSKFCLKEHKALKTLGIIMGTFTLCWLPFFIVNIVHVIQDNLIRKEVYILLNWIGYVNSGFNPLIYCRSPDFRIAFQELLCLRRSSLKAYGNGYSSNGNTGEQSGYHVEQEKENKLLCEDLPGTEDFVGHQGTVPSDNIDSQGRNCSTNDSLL

[26] = biological target: AP-2 complex subunit beta (Homo sapiens) (UniProt P63010); assay: inhibitors of arrestin peptide binding to AP2, pilot screen, biochemical, validation set, GST-AP2 beads, flow cytometry (AID 504541;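 active = inhibition above 54%, about 3 SD of non-fluorescent compounds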;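 note: AP2 carries R879A mutation and is captured from E. coli lysate; bead-bound FITC arrestin peptide fluorescence measuring arrestin peptide binding to AP2; 0% = DMSO wells and 100% = excess unlabeled arrestin peptide control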); details: FITC arrestin peptide, at 10 µM, stronger effect = higher value, AP2 beta2 appendage fragment, R879A mutant
Sequence of AP-2 complex subunit beta (Homo sapiens) (P63010 whole entry, looked up, the tested form may be a part, one chain of several): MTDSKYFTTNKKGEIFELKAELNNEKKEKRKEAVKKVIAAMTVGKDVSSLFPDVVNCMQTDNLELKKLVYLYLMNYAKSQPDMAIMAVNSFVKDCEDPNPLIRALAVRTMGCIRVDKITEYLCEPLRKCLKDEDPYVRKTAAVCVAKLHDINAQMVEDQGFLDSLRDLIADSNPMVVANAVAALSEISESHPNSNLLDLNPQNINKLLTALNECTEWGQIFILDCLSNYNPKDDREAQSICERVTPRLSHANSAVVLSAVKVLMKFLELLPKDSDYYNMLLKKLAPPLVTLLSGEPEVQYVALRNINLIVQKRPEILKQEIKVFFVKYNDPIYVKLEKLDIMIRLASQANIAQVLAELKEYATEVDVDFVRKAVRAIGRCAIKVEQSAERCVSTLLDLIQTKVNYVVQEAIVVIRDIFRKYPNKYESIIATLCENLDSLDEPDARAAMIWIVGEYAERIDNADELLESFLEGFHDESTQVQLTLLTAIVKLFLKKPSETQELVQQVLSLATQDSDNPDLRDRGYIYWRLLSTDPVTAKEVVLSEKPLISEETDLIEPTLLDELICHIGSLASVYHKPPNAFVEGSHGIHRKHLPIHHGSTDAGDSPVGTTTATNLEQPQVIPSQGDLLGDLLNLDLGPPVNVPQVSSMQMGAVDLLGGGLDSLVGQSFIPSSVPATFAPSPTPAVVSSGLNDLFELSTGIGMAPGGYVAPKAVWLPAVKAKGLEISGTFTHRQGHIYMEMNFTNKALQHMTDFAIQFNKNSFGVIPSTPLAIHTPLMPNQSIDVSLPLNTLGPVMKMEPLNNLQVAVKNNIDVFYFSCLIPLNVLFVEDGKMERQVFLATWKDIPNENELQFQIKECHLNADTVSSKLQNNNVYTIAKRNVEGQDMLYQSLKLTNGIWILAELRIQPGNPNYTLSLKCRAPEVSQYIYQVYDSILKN

[27] = yeast V-ATPase proton transport modulators, S. cerevisiae, pHLuorin, HTS validation (AID 504600; in the data active = response above about 15%;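 note: plate controls were DMSO for no effect and reference compound for full effect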); details: S. cerevisiae pHLuorin cytosolic pH, at 10 µM, stronger effect = higher value
[28] = tested on: anti-desmoglein-3 scFv antibody binding to human DSG3; assay: inhibitors of anti-DSG3 scFv binding to DSG3, pilot screen, biochemical, validation compound set, bead-based, flow cytometry (AID 588368;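 active = binding below the plate cutoff, the plate median minus 3 SD, with a reading above zero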;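 note: signal is the median channel fluorescence of bead-bound GFP antibody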); details: Protein G beads, DSG3-Fc, scFv-GFP binding, at 10 µM, stronger effect = lower value
[29] = inhibitors of fungal efflux pumps CDR1, CDR2, MDR1, pilot screen, validation compound set, multiplex, phenotypic (AID 588506;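 active = efflux inhibition above 0.42, the validation set average plus 4 SD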;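 note: Nile Red retained in cells so higher fluorescence means more efflux inhibition; 0 = negative control wells and 1 = enniatin B 25 µM full block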); details: S. cerevisiae pump-expressing triplex, Nile Red efflux flow cytometry; at 10 µM; stronger effect = higher value; the pumps come from Candida albicans
[30] = biological target: ATP-binding cassette sub-family B member 6 (Homo sapiens) (UniProt Q9NP58); assay: ABCB6 transporter inhibitors, pilot screen, K562-ABCB6 cells, flow cytometry, validation set (AID 588550;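 active = inhibition above the screen-wide mean plus 3 SD, about 51%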;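 note: 0% = DMSO wells and 100% = benzethonium chloride 70 µM positive control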); details: K562-ABCB6 porphyrin accumulation, 1 h, at 10 µM, stronger effect = higher value
Sequence of ATP-binding cassette sub-family B member 6 (Homo sapiens) (Q9NP58 whole entry, looked up): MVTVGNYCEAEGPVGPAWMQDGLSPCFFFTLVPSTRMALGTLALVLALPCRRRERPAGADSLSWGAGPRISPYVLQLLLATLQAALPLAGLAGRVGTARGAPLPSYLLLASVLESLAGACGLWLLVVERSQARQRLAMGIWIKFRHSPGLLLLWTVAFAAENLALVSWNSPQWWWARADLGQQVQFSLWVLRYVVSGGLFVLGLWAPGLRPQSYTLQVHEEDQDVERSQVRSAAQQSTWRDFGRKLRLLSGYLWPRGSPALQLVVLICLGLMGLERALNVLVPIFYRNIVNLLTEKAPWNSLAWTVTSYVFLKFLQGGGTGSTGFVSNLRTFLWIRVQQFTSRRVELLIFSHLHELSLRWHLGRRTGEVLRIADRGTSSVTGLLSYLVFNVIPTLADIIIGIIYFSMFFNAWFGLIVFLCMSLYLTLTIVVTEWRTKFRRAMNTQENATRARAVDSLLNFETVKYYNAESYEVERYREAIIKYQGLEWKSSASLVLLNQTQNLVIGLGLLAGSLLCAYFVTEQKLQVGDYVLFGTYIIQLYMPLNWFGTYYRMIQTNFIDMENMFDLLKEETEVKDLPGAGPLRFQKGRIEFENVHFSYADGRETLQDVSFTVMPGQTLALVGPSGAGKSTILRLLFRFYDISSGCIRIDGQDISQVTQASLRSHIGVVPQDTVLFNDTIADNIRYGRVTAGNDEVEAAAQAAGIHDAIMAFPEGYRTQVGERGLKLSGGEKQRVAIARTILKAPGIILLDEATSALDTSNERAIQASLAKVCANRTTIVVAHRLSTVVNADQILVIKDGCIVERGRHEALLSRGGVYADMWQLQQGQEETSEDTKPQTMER

[31] = promoters of myeloid differentiation in arrested cells, primary screen, cell-based, GFP/MAC1 double positive, flow cytometry, validation set (AID 588685;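 active = differentiation response of at least 50%, scaled between solvent and reference control, from cells with both markers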;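 note: compound exposure lasts four days before antibody staining and flow analysis; 0% = DMSO wells and 100% = 5 µM fulvestrant positive control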); details: ER-HoxA9 marrow cells, stronger effect = higher value, normalized: vehicle 0, fulvestrant 100
[32] = measured here: daughter cell gate
[33] = measured here: mother cell gate
[34] = measured here: daughter cell gate response
[35] = measured here: mother cell gate response

Nc1ccc(C(=O)OCC(=O)NC2CCS(=O)(=O)C2)cc1[N+](=O)[O-] (stereo unspecified)
289%: RGS7–Galpha-o binding response [3]
inactive: inhibition [5] -1.4% | binding response (% of control) [6] 101% | response (percent of control binding) [7] 103% | response (% of control binding) [8] 99.9% | binding response (% of control) [9] 100% | response (percent of control binding) [10] 103%
179%: RGS19–Galpha-o binding response [2]
-10.3%: RGS16–Galpha-o binding response [1]
6.98%: RGS8–Galpha-o binding response [4]

Cn1c(=O)c(C(=O)NCCO)c(O)c2ccccc21
86.4%: GFP response relative to DMSO [17, 34]
97.3%: GFP response, % of DMSO [20, 33]
102%: GFP response vs DMSO [16, 32]
103%: GFP response vs DMSO [16, 33]
60.8%: double positive events [21]
108%: GFP response, % of DMSO [20, 32]
inactive: percent of DMSO control GFP [11] 103% | GFP response vs DMSO [12] 105% | percent response of DMSO control [13] 103% | GFP response vs DMSO [14] 104% | GFP response, % of DMSO [15] 113% | GFP response vs DMSO [16] 101% | GFP response relative to DMSO [17] 87.6% | GFP response vs DMSO [18] 96.2% | GFP response, % of DMSO [19] 98.3% | GFP response, % of DMSO [20] 96.9% | vesicle binding response [21] 185% | inhibition [22] 15.9% | superoxide response (% of plate) [23] 104% | aptamer binding inhibition [24] 6% | response [25] -29.6% | inhibition [26] 6.89% | response [27] 2.23% | binding (% of control) [28] 103% | efflux inhibition (fraction of control) [29] 0 | inhibition [30] 1% | differentiation response [31] -5.97%
88.7%: GFP response relative to DMSO [17, 35]

CCCCN(CCCC)CCCOC(=O)c1ccc(N)cc1
64.8%: double positive events [21]
active: GFP response vs DMSO [12] 150%
97.6%: GFP response relative to DMSO [17, 34]
94%: GFP response relative to DMSO [17, 35]
101%: GFP response, % of DMSO [20, 32]
98%: GFP response vs DMSO [16, 33]
inactive: percent of DMSO control GFP [11] 92% | percent response of DMSO control [13] 115% | GFP response vs DMSO [14] 82% | GFP response, % of DMSO [15] 81.7% | GFP response vs DMSO [16] 97.6% | GFP response relative to DMSO [17] 94.1% | GFP response vs DMSO [18] 98.3% | GFP response, % of DMSO [19] 94.5% | GFP response, % of DMSO [20] 99.7% | vesicle binding response [21] 181% | inhibition [22] 0.64% | superoxide response (% of plate) [23] 92.8% | aptamer binding inhibition [24] 0% | response [25] -0.26% | inhibition [26] 6.38% | response [27] -2.47% | binding (% of control) [28] 104% | efflux inhibition (fraction of control) [29] 0.05 | inhibition [30] 9% | differentiation response [31] 1.64%
99.7%: GFP response, % of DMSO [20, 33]
97.4%: GFP response vs DMSO [16, 32]
